Assay outcomes (PubChem BioAssay)
Only some compounds are listed: those with a hit (about 6.6% of all), similar ones and a draw of the others.
KB-V1 MDR tox: qHTS assay for MDR1-selective chemotherapeutics: Primary screen using the drug-selected MDR subline cells KB-V1. KB-V1 MDR cells viability, CellTiter-Glo, 72 h. Potency, µM (titrated, usually from 46.1 µM), most hits filed as cytotoxic. actives 3.4% (n = 400,000). AID 1347076, 2019; further: on the % scale 0 is the no-effect control and ±100 the full control effect; nearly all actives have a fitted effect of over 60% in size
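Cytotoxicity via CellTiter-Glo luminescence after 72 h compound exposure at 37 degrees C. Cells: drug-selected KB-V1 line, DMEM phenol-red free plus 10% FBS. Compounds tested at multiple concentrations; normalized data fitted to concentration-effect curves.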
HT1080 IDH1KD tx: qHTS for induction of synthetic lethality in tumor cells producing 2HG: qHTS for the HT-1080-IDH1KD cell line; HT-1080 IDH1 knockdown viability, ATP luminescence, 48 h; Potency, µM (titrated, usually from 46.1 µM), inactives show at the top dose activity, negative = toxicity, hits mostly cytotoxic; actives 2% (n = 360,000); AID 686971, 2013;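 further: 0% = DMSO wells and -100% = cell-free medium wells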
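Viability of IDH1-knockdown HT-1080 fibrosarcoma cells was assessed by CellTiter-Glo after 48 h at 37 °C with titrated compound; concentration-effect curves were classified by fit quality and response size.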
TGFb SMAD3 inh: qHTS for Inhibitors of TGF-b; HepG2 CAGA-GFP TGF-b/SMAD3 reporter, GFP fluorescence, 18 h; TGF-beta stimulated, 500 pg/mL final; Potency, µM (doses to about 46.1 µM), for inactives: at the top dose activity, negative = inhibition, actives largely listed as inhibitors; actives 1.2% (n = 410,000); AID 588855, 2011; further: on the % scale 0 is the no-effect control and ±100 the full control effect; nearly all actives have a fitted effect of over 65% in size
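Smad-responsive CAGA-GFP expression was quantified in HEPG2 cells exposed to compounds and 500 pg/mL final TGF-beta for 18 h at 37 degrees C; unstimulated wells defined full inhibition.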
KB-3-1 tox: qHTS assay for MDR1-selective chemotherapeutics: Primary screen using the parental adenocarcinoma cell KB-3-1; KB-3-1 viability, CellTiter-Glo ATP luminescence, 72 h; Potency, µM (titrated, usually from 46.1 µM), most hits filed as cytotoxic; actives 1.4% (n = 400,000); further: on the % scale 0 is the no-effect control and ±100 the full control effect; nearly all actives have a fitted effect of over 60% in size
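Cytotoxicity in the drug-sensitive parental line KB-3-1 was scored as loss of CellTiter-Glo luminescence following 72 h incubation with compound. Values come from curve fitting of normalized concentration-response data.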
HepG2 tox: qHTS for Inhibitors of TGF-b: Cytotox Counterscreen. actives 0.76% (n = 410,000). HepG2 CAGA-GFP viability, ATP luminescence, 18 h. Potency, µM (doses to about 46.1 µM), for inactives: top-dose activity change, negative = cytotoxicity, most hits filed as cytotoxic
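CellTiter-Glo luminescence gave cytotoxicity after 18 hours at 37 degrees C. The cells were HepG2 CAGA-GFP in 1% FBS DMEM, stimulated with 500 pg/mL TGF-beta after compound addition. %Activity was normalised to no-cell wells (complete cell-killing) and DMSO (no toxicity), and curves were fitted and classified.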
HT1080NT lethal: qHTS for induction of synthetic lethality in tumor cells producing 2HG: qHTS for the HT-1080-NT fibrosarcoma cell line. HT-1080-NT fibrosarcoma viability, CellTiter-Glo ATP luminescence, 48 h. Potency, µM (titrated, usually from 46.1 µM), for the others: at the highest dose activity, negative = less viability, usual class: cytotoxic. actives 1.6% (n = 360,000). AID 686970, 2013;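 further: NT is the 2HG producing partner of a matched IDH1 knockdown line; 0% = DMSO-treated cells and -100% = media-only wells without cells; nearly all actives have a fitted effect of over 55% in size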
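Toxicity toward the 2HG-producing NT line was scored as %Activity, normalised to DMSO and no-cell wells, from CellTiter-Glo luminescence after 48 hours' treatment.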
* hit, by the source's call; i = inactive; ? = inconclusive; . = no result given; ! = a repeat was not active. The call rests on the fitted dose curve; in most records, active means well fitted curve in the direction sought with a large enough effect; inconclusive means small, poorly fitted or top-dose-only effect, or another doubt; inactive means no such curve, though single readings can be large; an effect the other way counts as inactive or inconclusive. Potency means the concentration at half of the fitted maximal effect.

SMILES	KB-V1 MDR tox	HT1080 IDH1KD tx	TGFb SMAD3 inh	KB-3-1 tox	HepG2 tox	HT1080NT lethal
O=C(c1nnsc1S(=O)(=O)c1ccc(Cl)cc1)N1CCOCC1	i	?	?	?	12.6µM*	14.6µM*
COc1cc(N(C)C)ccc1/C=C1\C=Cc2ccccc21	i	.	-3.3%	i	-29.0%	.
O=C(CSc1nnc(-c2ccccc2)c(-c2ccccc2)n1)NC1CCCC1	?	.	-21.1%	i	-12.5%	.
Cc1ccc(CNC(=O)CCc2c(C)c3cc4c(C)coc4cc3oc2=O)cc1	i	.	-26.6%	i	-27.1%	.
O=C(Nc1sc2c(c1C(=O)NCc1ccco1)CCCC2)c1ccc2c(c1)OCO2	14.6µM*	-3.6%	-8.5%	i	-32.7%	10.0%
O=C(/C=C/c1cc(Br)ccc1O)c1ccco1	16.4µM*	9.2µM*	?	?	11.2µM*	9.2µM*
CCCS(=O)(=O)N1CCCC(c2nc(-c3cccc(OC)c3)no2)C1 (configuration not stated)	11.6µM*	-3.2%	-6.1%	i	-16.8%	7.4%
COc1cc2c(NC3CCN(C)CC3)nc(N3CCCN(C)CC3)nc2cc1OCCCCCN(C)C	i	.	?	?	-21.5%	.
COc1ccc(C2=C(C=C(C#N)C#N)C(c3ccccc3C)c3ccccc3O2)cc1OC (configuration not stated)	14.6µM*	-13.5%	?	i	15.3%	-5.2%
CC1(C)Cc2ccccc2-c2nnc(SCC(=O)N3CCc4ccccc43)n21	4.11µM*	?	0.0%	i	-16.5%	-19.1%
COc1ccc(C2=NOC(C(=O)NCc3cccs3)C2)cc1 (configuration not stated)	2.91µM*	5.17µM*	8.7%	6.51µM*	2.4%	?
CCCn1nc([N+](=O)[O-])c(C(C#N)c2nc3ccccc3s2)c(Cl)c1=O (configuration not stated)	5.8µM*	1.12µM*	?	?	11.2µM*	2.82µM*
Cc1ccc(NC(=O)CSc2nc3ccccc3nc2N2CCCC2)cc1	?	-9.2%	-1.6%	18.4µM*	-15.3%	-10.9%
CCCC(=O)Nc1ccc(C(=O)n2nnc3ccccc32)cc1	i	7.3%	-6.2%	i	10.1%	10.6%
COc1ccc(CN(C(=O)c2nsc(Cl)c2Cl)C(C(=O)NC2CCCCC2)c2ccc(OC)cc2)cc1 (configuration not stated)	20.6µM*	?	-6.9%	i	-20.1%	?
CC(C)(C)c1cc(NCc2ccccn2)n2ncc(-c3ccc(Cl)cc3)c2n1	i	2.1%	-12.6%	i	-12.4%	16.1%
CN1CCCC(CC2Oc3ccccc3Sc3ccccc32)C1 (configuration not stated)	?	20.6µM*	?	?	-50.4%	14.6µM*
CCCn1c(=O)c(C(=O)NCc2cccnc2)c(O)c2ccccc21	10.3µM*	-1.9%	-14.7%	i	-3.7%	14.9%
CCS(=O)(=O)N1CCc2cc(C(=O)NC(C)c3ccccc3)ccc21 (configuration not stated)	i	.	?	i	-10.5%	.
Cc1ccc(/C=C/C(=O)c2ccc([N+](=O)[O-])o2)cc1	?	3.66µM*	7.94µM*	i	-19.4%	11.6µM*
COc1ccc(N/C=C/C(=O)c2cc(OC)c(OC)c(OC)c2)cc1	?	1.3µM*	?	3.66µM*	-5.6%	1.16µM*
COc1cccc(C2CC(=O)Nc3c2c(=O)n(C)c2nc4ccccc4n32)c1 (configuration not stated)	i	.	-13.6%	i	-21.5%	.
CCN(CC)C(=O)CSc1nc(-c2ccccc2)cc(-c2ccc(OC)cc2)c1C#N	i	.	0.8%	i	-1.5%	.
Cc1ccc(NC(=O)CCC(=O)N/N=C/c2ccccc2O)cc1	i	?	-29.7%	i	-22.2%	?
Cc1cccc2sc(N(CCCN(C)C)C(=O)c3nc4ccccc4s3)nc12	i	-1.1%	0.0%	i	-47.5%	0.9%
SMILES	KB-V1 MDR tox	HT1080 IDH1KD tx	TGFb SMAD3 inh	KB-3-1 tox	HepG2 tox	HT1080NT lethal
COc1ccc(-c2cc(C(=O)N(C)CC(=O)Nc3ccccc3Br)c3ccccc3n2)cc1OC	9.2µM*	-18.4%	-10.8%	i	-14.2%	?
O=C(Nc1nnc(SCC(=O)N2CCCCC2)s1)c1cccs1	20.6µM*	-12.7%	-2.7%	i	5.4%	1.4%
CC1CCC(C(C)C)C(OC(=O)Cn2c(-c3ccccc3)[n+](C)c3ccccc32)C1 (configuration not stated)	i	9.2µM*	5.62µM*!	14.6µM*	-53.0%	?
Cc1ccc(NC(=O)NNC(=O)Cn2nc(-c3ccccc3)c(-c3ccccc3)c(C#N)c2=O)cc1	i	5.17µM*	?	6.51µM*	1.8%	4.61µM*
Cc1cc[n+](C2CCCCC2)c2ccccc12	i	.	-4.3%	i	-2.0%	.
COC(=O)c1ccc(CC(=O)c2nc3ccccc3s2)cc1	i	-3.7%	13.4%	i	3.5%	-6.6%
O=C1COc2ccc(-c3cc(-c4ccc(F)cc4)c4c(n3)-c3ccccc3OC4)cc2N1	?	.	-24.8%	i	0.1%	.
COCCNC(=O)C1(C)CCCN(C(=O)c2ccc(F)c(Cl)c2)C1 (configuration not stated)	i	21.0%	5.4%	i	3.9%	25.3%
CCOc1ccccc1N1CCN(Cc2cccc(OC)c2O)CC1	?	-24.0%	-23.6%	i	7.4%	7.9%
CN(c1ccccc1)S(=O)(=O)c1cccc(C(=O)Nc2ccc3c(c2)CCC3)c1	5.8µM*	-0.8%	-34.7%	?	6.2%	-0.6%
COc1ccc(-c2nc3ccccc3o2)cc1NC(=O)c1ccc(N2CCC(C)CC2)c([N+](=O)[O-])c1	.	.	-0.8%	.	-1.8%	.
Cc1ccc(S(=O)(=O)Nc2cc3c(cc2C)n(C)c(=O)c(=O)n3C)cc1	i	.	-2.2%	i	-1.7%	.
O=S1(=O)CCOC[C@H](c2ccccc2)N1Cc1ccc(Cl)c(Cl)c1	i	.	?	?	-11.3%	.
Cc1ccc(S(=O)(=O)N(CC(O)CN2CCCC2)c2ccccc2)cc1 (configuration not stated)	i	5.3%	-8.3%	i	-10.1%	-5.5%
O=C(Nc1ccc2c(c1)OCCO2)c1cc(-c2ccccc2)nc2ccccc12	i	-25.4%	3.8%	i	-39.2%	-17.4%
